Test results as given in PubChem BioAssay AID720549 (National Center for Advancing Translational Sciences (NCATS), 2013).
Several values for one entry are separate records, joined by “and”; a condition that tells them apart may be missing. Identical values can stand only once. Records with an inconclusive call do not appear. A structure can be active in one record and inactive in another. Activity calls are given as the source filed them. Calls come from the whole dose curve; as a rule, active = well fitted inhibition curve with a large enough effect; inconclusive = small, poorly fitted or top-dose-only effect; inactive = flat fitted curve, though single readings scatter.

Biological target: RecQ-like DNA helicase BLM (Homo sapiens) (UniProt P54132)
Sequence (P54132 whole entry, looked up): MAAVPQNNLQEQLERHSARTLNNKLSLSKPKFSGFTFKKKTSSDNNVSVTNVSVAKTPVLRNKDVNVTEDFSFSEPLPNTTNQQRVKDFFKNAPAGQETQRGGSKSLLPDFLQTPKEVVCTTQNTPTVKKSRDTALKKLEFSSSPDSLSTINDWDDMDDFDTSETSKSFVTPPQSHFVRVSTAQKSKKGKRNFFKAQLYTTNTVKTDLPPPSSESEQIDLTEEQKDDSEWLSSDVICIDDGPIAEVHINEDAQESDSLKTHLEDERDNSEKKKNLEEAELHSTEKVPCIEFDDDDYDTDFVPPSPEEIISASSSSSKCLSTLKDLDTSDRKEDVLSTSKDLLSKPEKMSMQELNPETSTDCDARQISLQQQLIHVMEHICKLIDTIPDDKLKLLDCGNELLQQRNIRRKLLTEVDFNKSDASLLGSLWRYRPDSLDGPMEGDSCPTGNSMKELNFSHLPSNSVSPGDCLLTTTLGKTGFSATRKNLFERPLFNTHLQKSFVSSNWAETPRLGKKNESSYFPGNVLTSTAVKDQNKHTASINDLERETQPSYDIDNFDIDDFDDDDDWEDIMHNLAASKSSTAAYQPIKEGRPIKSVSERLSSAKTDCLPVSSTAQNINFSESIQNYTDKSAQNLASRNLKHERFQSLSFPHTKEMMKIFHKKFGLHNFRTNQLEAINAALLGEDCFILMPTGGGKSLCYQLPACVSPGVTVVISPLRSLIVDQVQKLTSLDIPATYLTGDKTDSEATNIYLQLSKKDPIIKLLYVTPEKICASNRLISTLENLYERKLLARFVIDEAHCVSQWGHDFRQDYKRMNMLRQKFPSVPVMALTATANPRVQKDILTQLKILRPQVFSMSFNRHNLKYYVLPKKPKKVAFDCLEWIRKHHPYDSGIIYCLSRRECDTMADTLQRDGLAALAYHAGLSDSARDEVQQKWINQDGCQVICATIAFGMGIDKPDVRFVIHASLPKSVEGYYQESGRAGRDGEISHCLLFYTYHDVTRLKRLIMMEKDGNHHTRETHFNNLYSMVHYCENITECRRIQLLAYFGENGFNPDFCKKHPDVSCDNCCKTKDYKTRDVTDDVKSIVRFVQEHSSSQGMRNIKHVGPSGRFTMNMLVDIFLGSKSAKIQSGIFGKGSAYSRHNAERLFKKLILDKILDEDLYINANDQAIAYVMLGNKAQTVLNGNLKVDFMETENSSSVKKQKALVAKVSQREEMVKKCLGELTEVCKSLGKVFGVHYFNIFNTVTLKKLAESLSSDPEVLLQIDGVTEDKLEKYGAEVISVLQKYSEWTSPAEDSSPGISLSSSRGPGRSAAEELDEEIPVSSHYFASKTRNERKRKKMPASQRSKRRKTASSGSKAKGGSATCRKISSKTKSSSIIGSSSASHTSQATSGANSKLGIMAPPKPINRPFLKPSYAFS
Test: qHTS for Inhibitors of Bloom's syndrome helicase (BLM): Helicase ATPase Orthogonal Confirmatory Assay for SAR
Details: purified BLM helicase ATPase activity assay; series mostly up to 57.1 µM; activity change, negative = inhibition: at the top concentration
Source text: Human RecQ DNA helicases participate in maintenance of genome stability and DNA repair. While other types of helicases have been explored as targets for drug development, members of the RecQ family have remained less well characterized. Mutations of the Bloom helicase gene have been associated with the rare human genetic disease called Bloom syndrome. […] Moreover, identified inhibitors can be used in cells and animal models to examine the consequences of inhibition on the survival of cancer cells where it has been shown that BLM plays an important role.
A fluorescence-based, biochemical assay in 1536 well format was developed to evaluate inhibition of BLM DNA unwinding activity. This assay was used to screen the MLPCN library. The resulting compounds were subjected to orthogonal and secondary biochemical assays to triage the initial hits, to classify compounds based on mode of action and to derive structure activity relationships (SARs) of candidate effectors. The data herein is the result of the Helicase ATPase orthogonal confirmatory assay. This luminescence assay employs a purified BLM enzyme and a single stranded BLM oligo substrate ([…]). For this assay increase in luminescence signal is greater than or equal to 700 RLU. Inhibition is the desired outcome for this assay.
NIH Chemical Genomics Center [NCGC]
NIH Molecular Libraries Probe Centers Network [MLPCN]
Assay Submitter (PI): Opher Gileadi, Structural Genomics Consortium, University of Oxford, UK
Three microliter of reaction buffer (25mM Tris-HCl pH 8.0, 50mM NaCl, 2mM MgCl2, 1mM DTT, and 0.01% Tween- 20, and 2nM BLM enzyme) was dispensed into a 1536-well assay plates (Greiner, solid white medium-binding) via Aurora Discovery BioRAPTR Flying Reagent Dispenser (FRD). Compounds (23nl each in columns 5-48) and control (23nl each in column 2 as dose-response) were transferred via a Kalypsys pintool equipped with a 1536-pin array. The plates were incubated for 15 min at room temperature followed by addition of 1 ul of substrates (200nM single-stranded oligonucleotide and 100uM ATP, final concentrations) to start the reaction. After 15 min., the reaction was terminated by the addition of 2.5ul of ADP-Glo Reagent I (Promega) to each well and incubation at room temperature for 30 min. Next, 5ul of ADP-Glo Reagent II (Promega) was added to each well. After 30 min at room temperature, the luminescence signal was detected using the ViewLux CCD imager. The data was normalized against no-inhibitor and no-enzyme controls and the resulting percent inhibition data were fitted to a sigmoidal dose response using a four-parameter Hill equation.

Activity change, negative = inhibition, inactive:
O=C(Nc1ccc(N2CCOCC2)c(C(F)(F)F)c1)Nc1nnc(-c2ccncc2)s1 -8.29%
O=C(Nc1ccc(-c2nc3ccccc3[nH]2)cc1)Nc1ccc2c(c1)OCCO2 -2.02% [at 114 µM]
O=C(Nc1ccc(Cl)c(Cl)c1)Nc1nc(-c2ccncc2)cs1 -14%
O=C(Nc1ccc(F)c(C(F)(F)F)c1)Nc1ccc(-c2ccncc2)s1 -4.77%
CCOc1ccc(NC(=O)Nc2ccc(-c3nc4ccccc4[nH]3)cc2)cc1 -5.67% [at 114 µM]
CC(C)(C)NC(=O)Nc1nnc(-c2ccncc2)s1 23.3%
O=C(Nc1ccc(F)c(C(F)(F)F)c1)Nc1nnc(C2CCCCC2)s1 -2.56%
COc1ccc(OC)c(-c2nnc(NC(=O)Nc3ccc4ccccc4c3)s2)c1 -3.08%
O=C(NCc1ccc(Cl)c(Cl)c1)Nc1nnc(-c2ccncc2)s1 -27.9%
Cc1cc(NC(=O)Nc2cccc(-c3ccncc3)n2)ccc1Br -25.7%
O=C(Nc1ccc(N2CCOCC2)c(F)c1)Nc1nnc(-c2ccncc2)s1 6.47%
O=C(Nc1ccc2ccccc2c1)Nc1nnc(-c2ccncc2)o1 6.97%
O=C(Nc1ccc(Cl)c(Cl)c1)Nc1nnc(-c2ccncc2)o1 15.6%
Cc1cc(NC(=O)Nc2cccc(-c3ccncc3)n2)ccc1F -5.53%
CCOC(=O)c1cccc(NC(=O)Nc2nnc(-c3ccncc3)s2)c1 2.71%
O=C(Nc1ccc(Oc2ccccc2)cc1)Nc1nnc(-c2ccncc2)s1 -13.1%
O=C(Nc1nnc(-c2ccncc2)s1)Nc1ccc(Cl)cc1F -12.5%
O=C(Nc1ccc(Cl)c(Cl)c1)Nc1ncc(-c2ccncc2)s1 -7.96%
O=C(Nc1ccc(-c2nc3ccccc3[nH]2)cc1)Nc1ccc2occc2c1 -7.88% [at 114 µM]
Nc1ccc(-c2nnc(NC(=O)Nc3ccc(Cl)c(Cl)c3)s2)cc1 -18.4%
O=C(Nc1ccc(Cl)c(Cl)c1)Nc1nnc(C2CCCCC2)s1 -3.66%
O=C(Nc1ccc(Cl)c(Cl)c1)Nc1nnc(N2CCNCC2)s1 -19.8%
c1ccc2[nH]c(Nc3nnc(-c4ccncc4)s3)nc2c1 -3.35%
Cc1cc(NC(=O)Nc2nnc(C3CCCCC3)s2)ccc1Br -11.7%
O=C(Nc1ccc(-c2ccccc2)cc1)Nc1nnc(-c2ccncc2)s1 -9.6%
O=C(Nc1ccc2ccccc2c1)Nc1nnc(-c2ccccn2)s1 -10.8%
O=C(Nc1ccc(F)c(C(F)(F)F)c1)Nc1nc(-c2ccncc2)cs1 1.56%
O=C(Nc1nnc(-c2ccncc2)s1)NC12CC3CC(CC(C3)C1)C2 15.3%
O=C(Nc1ccc2ccccc2c1)Nc1nnc(-c2ccccc2Cl)s1 -0.762%
CC(=O)c1ccc(NC(=O)Nc2nnc(-c3ccncc3)s2)cc1 -3.59%
O=C(Nc1ccc2ccccc2c1)Nc1nnc(-c2ccccc2)s1 0.431%
O=C(Nc1ccc2ccccc2c1)Nc1nnc(C2CCCCC2)s1 -8.14%
O=C(Nc1ccc2ccccc2c1)Nc1nnc(-c2ccccc2F)s1 -6.06%
Nc1ccc(NC(=O)Nc2nnc(-c3ccncc3)s2)cc1C(F)(F)F -7.21%

Potency, inactive and 20.4 µM (active):
N/C(=N\c1nnc(-c2ccncc2)s1)Nc1ccc(F)c(C(F)(F)F)c1

Potency, active:
O=C(Nc1ccc2ccccc2c1)Nc1nnc(-c2ccncc2)s1 3.24 µM
O=C(Nc1nnc(-c2ccncc2)s1)Oc1ccc2ccccc2c1 32.4 µM
N#Cc1cc(NC(=O)Nc2nnc(-c3ccncc3)s2)ccc1-c1cn[nH]c1 1.02 µM and 5.13 µM
N#Cc1cccc(NC(=O)Nc2nnc(-c3ccncc3)s2)c1 2.29 µM
N#Cc1cc(NC(=O)Nc2nnc(-c3ccncc3)s2)ccc1Br 0.646 µM
